Three sequences from publication PMC7862700, “An all-to-all approach to the identification of sequence-specific readers for epigenetic DNA modifications on cytosine” can be followed below.

Common to all, as to assay: DAPPL (digital affinity profiling via proximity ligation, sequencing); 10 mM Tris-HCl pH 7.5, 50 mM NaCl, 1 mM DTT, 4% glycerol, room temperature, 30 min; GST-TFs on glutathione beads, 16-mer random dsDNA library, 0.1% formaldehyde crosslink after washing; high values mean tight binding
Holding throughout (conditions): protein: recombinant; tags: N-terminal GST; dsDNA, one strand shown

One experiment deals with ELF4 (Homo sapiens, UniProt Q99607 1-663). The method in brief: (§1)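 Binding signal is given per hexamer as its read frequency for a factor divided by its frequency in the tag-only sample. GST-fused human transcription factors were expressed in yeast, captured on glutathione beads, barcoded with DNA and pooled with that sample, then incubated with 200 nmole of a 16-mer random double-stranded DNA library in Tris/NaCl/DTT/glycerol buffer for 30 min at room temperature. The pools were then washed, crosslinked, proximity-ligated, amplified by PCR and sequenced on an Illumina NextSeq500.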

The next experiment deals with T1, ELK4 (Homo sapiens, UniProt P28324-2 1-405).
T1 sequence: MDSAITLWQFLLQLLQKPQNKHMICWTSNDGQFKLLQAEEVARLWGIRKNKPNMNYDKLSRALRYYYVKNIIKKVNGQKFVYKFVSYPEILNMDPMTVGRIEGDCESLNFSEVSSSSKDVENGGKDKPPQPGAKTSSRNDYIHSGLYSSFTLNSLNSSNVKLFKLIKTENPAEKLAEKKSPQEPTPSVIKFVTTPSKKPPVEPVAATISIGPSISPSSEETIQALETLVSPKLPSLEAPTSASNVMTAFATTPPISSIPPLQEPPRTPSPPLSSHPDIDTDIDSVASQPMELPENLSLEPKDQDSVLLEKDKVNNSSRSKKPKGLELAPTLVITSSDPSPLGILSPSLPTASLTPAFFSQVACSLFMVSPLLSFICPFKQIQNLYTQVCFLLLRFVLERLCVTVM
The method in brief:
as §1

For a further experiment, the target named is ETV1 (Homo sapiens, UniProt P50549 1-477). The method in brief:
as §1

For a further experiment, the target named is T2, ELK1 (Homo sapiens, UniProt P19419 1-428).
T2 sequence: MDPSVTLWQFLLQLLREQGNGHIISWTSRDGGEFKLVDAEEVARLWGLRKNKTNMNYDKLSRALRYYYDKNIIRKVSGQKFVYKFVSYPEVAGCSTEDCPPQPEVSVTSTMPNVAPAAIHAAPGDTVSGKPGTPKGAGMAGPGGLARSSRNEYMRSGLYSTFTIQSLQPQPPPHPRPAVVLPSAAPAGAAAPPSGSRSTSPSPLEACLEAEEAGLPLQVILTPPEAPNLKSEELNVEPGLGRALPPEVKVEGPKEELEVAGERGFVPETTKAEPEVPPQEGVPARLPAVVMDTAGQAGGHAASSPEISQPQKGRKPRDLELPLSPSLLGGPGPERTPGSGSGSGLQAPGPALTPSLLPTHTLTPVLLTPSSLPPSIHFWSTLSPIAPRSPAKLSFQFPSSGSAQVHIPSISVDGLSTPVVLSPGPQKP
The method in brief: as §1

Another experiment addresses T3, GABPA (Homo sapiens, UniProt Q06546 1-454).
T3 sequence: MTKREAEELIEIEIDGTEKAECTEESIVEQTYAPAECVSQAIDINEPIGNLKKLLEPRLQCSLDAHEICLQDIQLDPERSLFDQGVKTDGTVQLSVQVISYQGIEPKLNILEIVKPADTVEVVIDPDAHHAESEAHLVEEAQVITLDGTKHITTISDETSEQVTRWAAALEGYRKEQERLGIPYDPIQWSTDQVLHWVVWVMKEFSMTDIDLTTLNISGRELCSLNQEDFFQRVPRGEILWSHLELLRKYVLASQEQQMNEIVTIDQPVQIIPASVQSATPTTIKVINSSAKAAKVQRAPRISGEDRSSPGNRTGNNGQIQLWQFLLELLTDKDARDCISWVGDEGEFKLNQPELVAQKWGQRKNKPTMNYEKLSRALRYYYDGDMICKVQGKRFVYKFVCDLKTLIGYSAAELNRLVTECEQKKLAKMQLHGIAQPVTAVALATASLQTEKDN
The method in brief:
as §1

The target in a further experiment is T4, ERG (Homo sapiens, UniProt P11308 1-479).
T4 sequence: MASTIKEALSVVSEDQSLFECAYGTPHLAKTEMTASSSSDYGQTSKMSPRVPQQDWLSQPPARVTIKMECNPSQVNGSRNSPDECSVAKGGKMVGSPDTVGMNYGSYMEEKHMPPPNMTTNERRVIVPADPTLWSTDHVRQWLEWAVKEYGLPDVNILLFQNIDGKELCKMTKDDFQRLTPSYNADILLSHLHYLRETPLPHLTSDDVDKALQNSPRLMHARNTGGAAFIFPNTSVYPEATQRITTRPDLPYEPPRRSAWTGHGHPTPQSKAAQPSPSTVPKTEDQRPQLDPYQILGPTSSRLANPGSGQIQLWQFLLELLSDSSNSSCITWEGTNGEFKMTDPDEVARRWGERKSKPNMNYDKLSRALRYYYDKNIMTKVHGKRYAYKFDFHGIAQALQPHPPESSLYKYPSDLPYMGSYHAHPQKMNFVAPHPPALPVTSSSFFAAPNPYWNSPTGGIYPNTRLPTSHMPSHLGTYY
The method in brief: as §1

The next experiment concerns the target ELF1 (Homo sapiens, UniProt P32519 1-619). The method in brief:
as §1

The target of the next experiment is T5, EHF (Homo sapiens, UniProt Q9NZC4 1-300).
T5 sequence: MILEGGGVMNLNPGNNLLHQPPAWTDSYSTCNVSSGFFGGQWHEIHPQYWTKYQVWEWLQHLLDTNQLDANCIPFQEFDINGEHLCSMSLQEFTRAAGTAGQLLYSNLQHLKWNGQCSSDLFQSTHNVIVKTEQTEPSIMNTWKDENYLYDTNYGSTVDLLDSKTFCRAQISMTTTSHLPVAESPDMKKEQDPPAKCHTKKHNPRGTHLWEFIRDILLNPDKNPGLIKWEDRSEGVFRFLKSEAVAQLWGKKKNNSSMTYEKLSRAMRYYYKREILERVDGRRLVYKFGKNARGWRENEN
The method in brief: as §1

A further experiment deals with SPI1 (Homo sapiens, UniProt P17947 1-270). The method in brief:
as §1

For a further experiment, the target named is T6, ELK3 (Homo sapiens, UniProt P41970 1-407).
T6 sequence: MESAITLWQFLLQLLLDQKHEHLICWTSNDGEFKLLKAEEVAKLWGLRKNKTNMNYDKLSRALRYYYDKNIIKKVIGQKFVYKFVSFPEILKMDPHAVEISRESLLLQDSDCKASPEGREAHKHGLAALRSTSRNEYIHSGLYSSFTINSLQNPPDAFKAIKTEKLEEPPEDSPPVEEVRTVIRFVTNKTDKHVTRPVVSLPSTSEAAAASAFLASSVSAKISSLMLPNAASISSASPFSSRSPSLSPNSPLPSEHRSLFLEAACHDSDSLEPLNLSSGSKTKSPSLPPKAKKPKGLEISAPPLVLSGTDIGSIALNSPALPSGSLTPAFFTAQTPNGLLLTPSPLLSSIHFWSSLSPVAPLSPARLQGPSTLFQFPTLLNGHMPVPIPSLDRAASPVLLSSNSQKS
The method in brief: as §1

For a further experiment, the target named is T7, FEV (Homo sapiens, UniProt Q99581 1-238).
T7 sequence: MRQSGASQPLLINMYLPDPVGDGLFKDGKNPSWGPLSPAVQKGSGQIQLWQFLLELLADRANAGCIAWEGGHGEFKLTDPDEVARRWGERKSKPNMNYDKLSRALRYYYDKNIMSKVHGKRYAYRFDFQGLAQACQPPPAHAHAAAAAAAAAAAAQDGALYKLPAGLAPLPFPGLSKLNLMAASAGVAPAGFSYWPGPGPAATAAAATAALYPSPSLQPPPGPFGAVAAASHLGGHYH
The method in brief:
as §1

A further experiment addresses T8, ERF (Homo sapiens, UniProt P50548 1-548).
T8 sequence: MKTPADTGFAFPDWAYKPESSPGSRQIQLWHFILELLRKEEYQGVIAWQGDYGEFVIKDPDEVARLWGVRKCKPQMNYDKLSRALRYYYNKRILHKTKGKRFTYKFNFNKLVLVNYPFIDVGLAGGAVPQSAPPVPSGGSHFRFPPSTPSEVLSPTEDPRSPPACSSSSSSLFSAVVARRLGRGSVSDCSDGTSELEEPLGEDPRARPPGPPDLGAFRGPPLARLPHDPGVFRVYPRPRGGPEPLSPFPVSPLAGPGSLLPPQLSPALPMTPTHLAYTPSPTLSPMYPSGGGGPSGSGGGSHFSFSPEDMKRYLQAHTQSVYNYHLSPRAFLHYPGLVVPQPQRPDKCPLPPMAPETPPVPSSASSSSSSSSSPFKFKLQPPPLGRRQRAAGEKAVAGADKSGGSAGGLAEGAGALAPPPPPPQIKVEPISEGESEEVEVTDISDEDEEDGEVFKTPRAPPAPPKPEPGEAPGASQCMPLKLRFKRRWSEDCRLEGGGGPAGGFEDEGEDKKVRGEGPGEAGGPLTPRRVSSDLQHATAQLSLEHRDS
The method in brief:
as §1

Another experiment has as its target T9, ETS2 (Homo sapiens, UniProt P15036 1-469).
T9 sequence: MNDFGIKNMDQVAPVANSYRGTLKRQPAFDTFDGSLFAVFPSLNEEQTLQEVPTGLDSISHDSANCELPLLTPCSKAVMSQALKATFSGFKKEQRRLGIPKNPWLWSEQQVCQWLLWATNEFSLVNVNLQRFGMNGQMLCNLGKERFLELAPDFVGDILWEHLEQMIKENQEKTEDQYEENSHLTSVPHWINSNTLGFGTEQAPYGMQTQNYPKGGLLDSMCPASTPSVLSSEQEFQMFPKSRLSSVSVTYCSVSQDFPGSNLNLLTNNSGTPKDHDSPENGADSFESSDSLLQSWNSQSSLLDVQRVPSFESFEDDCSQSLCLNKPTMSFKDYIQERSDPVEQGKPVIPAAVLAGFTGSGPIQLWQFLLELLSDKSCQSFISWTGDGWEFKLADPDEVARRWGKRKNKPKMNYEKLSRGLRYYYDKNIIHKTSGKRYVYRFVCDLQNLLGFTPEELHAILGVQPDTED
The method in brief: as §1

Another experiment has as its target T10, ETV3 (Homo sapiens, UniProt P41162-2 1-143).
T10 sequence: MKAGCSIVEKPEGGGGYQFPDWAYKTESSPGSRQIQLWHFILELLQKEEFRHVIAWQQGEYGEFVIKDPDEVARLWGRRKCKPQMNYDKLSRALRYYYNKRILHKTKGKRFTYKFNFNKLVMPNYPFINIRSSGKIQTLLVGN
The method in brief:
as §1

Chain of ELF4 (Q99607 whole entry, the tested form may be a part): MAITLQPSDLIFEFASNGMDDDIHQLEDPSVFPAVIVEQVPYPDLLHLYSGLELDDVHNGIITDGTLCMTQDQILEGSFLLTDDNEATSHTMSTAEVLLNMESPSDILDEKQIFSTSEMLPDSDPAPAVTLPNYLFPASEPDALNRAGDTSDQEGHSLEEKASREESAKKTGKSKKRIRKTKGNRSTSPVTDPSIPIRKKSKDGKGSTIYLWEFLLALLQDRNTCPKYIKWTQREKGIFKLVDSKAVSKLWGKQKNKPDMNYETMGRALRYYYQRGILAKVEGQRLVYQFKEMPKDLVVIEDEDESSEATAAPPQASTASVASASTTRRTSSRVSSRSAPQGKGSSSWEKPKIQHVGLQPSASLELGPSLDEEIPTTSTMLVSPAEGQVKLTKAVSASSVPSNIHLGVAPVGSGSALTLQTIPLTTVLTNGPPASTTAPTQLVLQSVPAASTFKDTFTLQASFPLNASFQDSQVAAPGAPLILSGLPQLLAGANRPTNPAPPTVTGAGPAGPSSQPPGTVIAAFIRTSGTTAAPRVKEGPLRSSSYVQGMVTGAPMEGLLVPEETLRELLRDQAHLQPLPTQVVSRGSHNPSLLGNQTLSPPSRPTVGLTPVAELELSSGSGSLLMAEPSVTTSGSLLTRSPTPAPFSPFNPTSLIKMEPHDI
Chain of ETV1 (P50549 whole entry): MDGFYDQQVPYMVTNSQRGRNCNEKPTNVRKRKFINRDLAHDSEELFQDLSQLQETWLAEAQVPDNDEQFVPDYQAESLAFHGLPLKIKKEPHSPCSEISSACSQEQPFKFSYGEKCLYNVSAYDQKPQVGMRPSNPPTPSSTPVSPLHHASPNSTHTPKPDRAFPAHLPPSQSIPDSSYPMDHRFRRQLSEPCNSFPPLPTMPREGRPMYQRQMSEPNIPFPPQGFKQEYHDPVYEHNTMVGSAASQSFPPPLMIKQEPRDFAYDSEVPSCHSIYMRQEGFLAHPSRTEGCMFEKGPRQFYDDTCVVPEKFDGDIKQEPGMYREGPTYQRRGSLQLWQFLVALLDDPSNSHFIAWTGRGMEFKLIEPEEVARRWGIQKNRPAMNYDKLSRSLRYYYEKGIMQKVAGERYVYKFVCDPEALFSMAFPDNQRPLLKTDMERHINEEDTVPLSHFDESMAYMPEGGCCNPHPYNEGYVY
Chain of ELF1 (P32519 whole entry): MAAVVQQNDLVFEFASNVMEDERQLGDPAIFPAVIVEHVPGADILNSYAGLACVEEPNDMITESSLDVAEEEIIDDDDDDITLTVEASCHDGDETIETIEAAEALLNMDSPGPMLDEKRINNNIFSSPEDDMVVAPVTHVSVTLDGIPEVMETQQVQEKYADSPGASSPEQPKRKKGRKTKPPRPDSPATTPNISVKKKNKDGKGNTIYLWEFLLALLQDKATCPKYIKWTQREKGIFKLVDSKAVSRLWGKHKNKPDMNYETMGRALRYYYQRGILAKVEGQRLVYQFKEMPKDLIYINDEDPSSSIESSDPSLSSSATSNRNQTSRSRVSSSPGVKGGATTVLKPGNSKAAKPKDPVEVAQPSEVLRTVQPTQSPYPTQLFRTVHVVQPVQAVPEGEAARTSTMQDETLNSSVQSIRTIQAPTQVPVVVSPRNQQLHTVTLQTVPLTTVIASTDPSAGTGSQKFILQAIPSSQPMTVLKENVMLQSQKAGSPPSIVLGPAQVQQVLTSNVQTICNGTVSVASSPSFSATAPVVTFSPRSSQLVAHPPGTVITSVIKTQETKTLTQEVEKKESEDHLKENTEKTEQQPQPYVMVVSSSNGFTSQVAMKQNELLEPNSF

Turning to GTCACC, the binding signal with ELF4 is 1.01 fold enrichment (6-mer frequency, TF over GST control).
For GAGCTC, the binding signal with ELF4 was 1.02 fold enrichment (6-mer frequency, TF over GST control); in the experiment with ELK4, 1.04 fold enrichment (6-mer frequency, TF over GST control); with ETV1, 1.05 fold enrichment (6-mer frequency, TF over GST control).
In the case of CACCGC, the binding signal with ELK1 is 1.01 fold enrichment (6-mer frequency, TF over GST control); with GABPA it was 1.06 fold enrichment (6-mer frequency, TF over GST control); in the experiment with ERG it was 1.02 fold enrichment (6-mer frequency, TF over GST control); with ELF1, 1.04 fold enrichment (6-mer frequency, TF over GST control); with EHF it was 1.08 fold enrichment (6-mer frequency, TF over GST control); with SPI1, 1.01 fold enrichment (6-mer frequency, TF over GST control). Also, the binding signal in the experiment with ELK3 is 1.06 fold enrichment (6-mer frequency, TF over GST control); with FEV, 1.04 fold enrichment (6-mer frequency, TF over GST control); in the experiment with ELF4, 1.06 fold enrichment (6-mer frequency, TF over GST control); with ELK4, 1 fold enrichment (6-mer frequency, TF over GST control); in the experiment with ETV1, 1 fold enrichment (6-mer frequency, TF over GST control); with ERF it was 1.07 fold enrichment (6-mer frequency, TF over GST control). Besides, the binding signal with ETS2 was 1.05 fold enrichment (6-mer frequency, TF over GST control); with ETV3, 1.04 fold enrichment (6-mer frequency, TF over GST control).
